In PubChem BioAssay (NCATS):
Inconclusive results are not listed. Calls of active or inactive are those of the source. Unless noted, calls follow the shape of the dose curve; as a rule, active = well fitted curve in either direction with a large enough effect (not every such curve was filed as active); inconclusive = small, poorly fitted or top-dose-only effect, or another doubt; inactive = flat fitted curve, though single readings scatter.

Assays:
[1] = target: Lysosomal acid glucosylceramidase (Homo sapiens) (UniProt P04062); assay: Glucocerebrosidase-p2 (AID 348; in the data active = potency below about 10 µM; also: potency is read from the fitted curve at half-maximal effect); settings: purified GBA, blue fluorogenic substrate, 40 min
How it was run: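 Normal human glucocerebrosidase (0.2 nM) with blue fluorogenic substrate (80 uM final) in citrate/phosphate pH 5.9 with 10mM sodium taurocholate, 0.01% tween-20; 40 min RT, NaOH/glycine stop; fluorescence Ex 365/Em 440; AC50 from a titration from 0.6 nM upwards.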

[2] = AP1 Signaling Pathway (AID 357); settings: ME-180 AP-1-bla reporter, EGF-induced, beta-lactamase ratio, 5 h; at 7.69 µM (top of the series) unless noted; also: % is scaled to controls: 0 for no effect and ±100 for the full control effect
How it was run: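 Titration-series screen for positive or negative modulators of EC50 EGF-induced signaling in ME-180 cells carrying an AP-1-driven beta-lactamase reporter. After 5 hours at 37 degrees Celsius, CCF4 460nm/530nm emission ratio gave %Activity; AC50 values derived.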

[3] = target: Cytochrome P450 1A2 (Homo sapiens) (UniProt P05177); assay: p450-cyp1a2 (AID 410; calls by dose curve; also: potency is read from the fitted curve at half-maximal effect); settings: recombinant CYP1A2, luciferin-ME demethylation, luminescence; series mostly up to 57 µM
How it was run: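 20nM CYP1A2, 100uM Luciferin-ME (=Km), 100mM KPO4; cpd 10 min RT; +NADPH regen, 60 min RT; stop/detect 20 min; luminescence. Normalized to furafylline 57 uM = full inhibition.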

[4] = NFAT Signaling Pathway (AID 444); settings: Jurkat NFAT-bla M1, carbachol, beta-lactamase ratio, 5 h; at 7.69 µM (top of the series) unless noted;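 also: carbachol stimulus at about its EC50 of 1 µM final; % is scaled to controls: 0 for no effect and ±100 for the full control effect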
How it was run: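 Read-out: CCF4 FRET ratio (460 nm/530 nm) after 1 h RT dye loading, used for %activity and AC50 from titration series. Cells: Jurkat NFAT-β-lactamase/M1 line, treated with compound plus 1 uM carbachol for 5 h, 37 °C.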

[5] = Stat Signaling Pathway (AID 446); settings: ME-180 (cervical carcinoma) SIE beta-lactamase reporter, IL-6 stimulated, 5 h; at 7.69 µM (top of the series) unless noted;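 also: ME-180 cervical cancer cells given 40 pM IL-6 alongside compound; SIE-controlled beta-lactamase reporter measured as 460/530 nm FRET emission ratio; % is scaled to controls: 0 for no effect and ±100 for the full control effect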
How it was run: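 Normalization used AC90 stimulation (300 pM IL-6) and AC90 inhibition (125 nM pan-JAK inhibitor at 40 pM IL-6). The underlying signal is SIE-driven beta-lactamase in ME-180 cells after 5 h IL-6 exposure with compound.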

[6] = target: Glucocorticoid receptor (Homo sapiens) (UniProt P04150); assay: GR-EFC Redistribution (AID 451; calls by dose curve; also: potency is read from the fitted curve at half-maximal effect); settings: CHO-K1 GR-EFC translocation, beta-gal luminescence, 2 h
How it was run: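 Translocation of GR-ED fusion to nuclear EA restores b-gal, read by luminescence after 1 h room-temperature detection. Engineered CHO-K1 biosensor cells, 1,000/well, exposed 2 h at 37 C to titrations up to 46 uM final.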

[7] = target: 3',5'-cyclic-AMP phosphodiesterase 4B (Homo sapiens) (UniProt Q07343); assay: qHTS Assay for Inhibitors of PDE-IV (AID 607; active = well fitted activation curve with a large enough effect in the main read-out, with a control signal flat, not every such curve was filed as active; also: % of control where 0% means no effect); settings: HEK293 ACTOne CNG channel cells, membrane potential fluorescence; series mostly up to 22.9 µM
How it was run: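 HEK293 ACTOne cells with CNG channel (1000/well), endogenous PDE4; membrane potential dye, compounds up to 22.9 uM final. Fluorescence Ex 535/Em 590; RO 20-1724 (100 uM final) as reference.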

[8] = qHTS Assay for Lipid Storage Modulators (AID 1519; calls by dose curve); settings: Drosophila S3 cells, BODIPY lipid droplet/cell ratio, laser cytometry, cells loaded with oleic acid; for activity change, negative = inhibition: at 57.5 µM (top of the series)
How it was run: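 Cells seeded at 5,000 per well were treated with compounds over a concentration series and loaded with oleic acid (400 uM, as added). Lipid droplet fluorescence (488 nm excitation, 500-530 nm channel) was read by laser-scanning cytometry and normalized to 20 uM Triacsin C.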

[9] = Cell Viability qHTS for small molecule stabilizers of the endoplasmic reticulum resident proteome (AID 1508629; active = well fitted curve in the direction sought with a large enough effect; an effect the other way counts as inactive or inconclusive;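 also: human SH-SY5Y neuroblastoma cells carrying the GLuc-SERCaMP reporter; compound exposure about 46 h in total before the viability read; % is scaled to controls: 0 for no effect and ±100 for the full control effect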); settings: cell viability counter-screen, 100 nM thapsigargin for final 4 h
[10] = target: Glucocorticoid receptor (Homo sapiens) (UniProt P04150); assay: GR-GFP Redistribution (AID 450;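 active = compounds whose dose series gives a full or clear partial fitted curve of increased nuclear translocation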; also: potency is read from the fitted curve at half-maximal effect); settings: U2OS GR-GFP nuclear translocation, laser cytometry, 2 h
[11] = target: Mitogen-activated protein kinase 10 (Mus musculus) (UniProt Q61831); assay: JNK3 AlphaScreen Assay (AID 530); settings: JNK3 lysate, c-Jun phosphorylation; series mostly up to 57.1 µM
How it was run: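 Kinase buffer: 20 mM Tris-HCl pH 7.6, 10 mM MgCl2, 1 mM DTT, 0.1 mM Na3VO4, 0.01% Tween-20; ATP 10 uM. Substrate biotin-GST-cJun(1-79), enzyme from activated HepG2 lysates. Detection by Ser73 phospho-antibody AlphaScreen.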

[12] = target: Cytochrome P450 3A4 (Homo sapiens) (UniProt P08684); assay: qHTS Assay for Activators of Cytochrome P450 3A4 (AID 885; active = well fitted curve in the direction sought with a large enough effect; an effect the other way counts as inactive or inconclusive; also: nearly all actives have a fitted effect of over 65% in size); settings: recombinant CYP3A4, Luciferin-PPXE luminescence, 60 min; series mostly up to 57.1 µM
How it was run: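 Human CYP3A4 dealkylates Luciferin-PPXE to luciferin, which luciferase detection converts to light. Substrate was at its KM (25uM), buffer 200mM KPO4, reaction 60 min at RT.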

[13] = Confirmation and Secondary Assay for Modulators of Hemoglobin Beta Chain Splicing at IVS2 654 locus (AID 910; active = well fitted curve in the direction sought with a large enough effect; an effect the other way counts as inactive or inconclusive;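 also: HeLa cells stably carrying EGFP split by mutant beta-globin IVS2-654 intron; per-well total GFP intensity by laser scanning cytometry after 2-day treatment; % of control where 0% means no effect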); settings: HeLa EGFP-654 splicing reporter, GFP fluorescence, 48 h; series mostly up to 38.3 µM
How it was run: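 Readout: per-well total peak green fluorescence (488 nm ex, 500–520 nm em) from objects 5–250 µm, reflecting correct splicing of an EGFP-654 reporter. Compounds were applied for 2 days at 37 °C to overnight-plated HeLa EGFP-654 cells; controls were DMSO and 500 nM IVS2-654 PNA.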

[14] = target: Ubiquitin carboxyl-terminal hydrolase 1 (Homo sapiens) (UniProt O94782); assay: Inhibitors of USP1/UAF1: Pilot qHTS (AID 504865; active = well fitted curve in the direction sought with a large enough effect; an effect the other way counts as inactive or inconclusive;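 also: rhodamine fluorescence freed from ubiquitin-rhodamine substrate followed over time; top concentration of the series differs between compounds; % is scaled to controls: 0 for no effect and ±100 for the full control effect; nearly all actives have a fitted effect of over 35% in size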); settings: purified USP1/UAF1, Ub-rhodamine cleavage fluorescence; series mostly up to 54.9 µM
How it was run: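 In 50mM HEPES pH 7.8 containing 0.5mM EDTA, 1mM TCEP, 0.1 mg/ml BSA and 0.01% Tween-20, 1nM USP1/UAF1 is exposed to compound for 15 min, then Ub-Rho (150nM final) is added and fluorescence is read over time.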

[15] = Confirmatory qHTS for small molecule stabilizers of the endoplasmic reticulum resident proteome: Secreted ER Calcium Modulated Protein (SERCaMP) assay (AID 1508628; active = well fitted curve in the direction sought with a large enough effect; an effect the other way counts as inactive or inconclusive; also: nearly all actives have a fitted effect of over 40% in size; also: potency is read from the fitted curve at half-maximal effect); settings: SERCaMP secreted luciferase ER calcium/proteostasis reporter; series mostly up to 76.3 µM
How it was run: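 GLuc-SERCaMP-expressing SH-SY5Y cells, pretreated 16 h with compound, are challenged with thapsigargin to empty ER calcium stores; after 4 h, coelenterazine is added directly to the medium and luminescence is imaged.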

[16] = Counterscreen qHTS for small molecule stabilizers of the endoplasmic reticulum resident proteome: GLuc-NoTag assay (AID 1508627; active = well fitted curve in the direction sought with a large enough effect; an effect the other way counts as inactive or inconclusive;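 also: SH-SY5Y cells given compound then 100 nM thapsigargin to empty ER calcium; 0% = thapsigargin alone and -100% = DMSO vehicle control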); settings: Gaussia luciferase NoTag secretion counterscreen, luminescence, thapsigargin 100 nM for final 4 h; series mostly up to 76.4 µM
How it was run: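 Counterscreen line: SH-SY5Y-GLuc-NoTag cells, treated with compound 19 hr before a 4 hr, 100 nM thapsigargin calcium depletion. Secreted Gaussia luciferase in the medium was measured by luminescence after coelenterazine was added (0.07x final), with cells unlysed.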

[17] = measured here: cell count channel max response
[18] = measured here: lipid channel max response

Sequence of Lysosomal acid glucosylceramidase (Homo sapiens) (P04062 whole entry, looked up): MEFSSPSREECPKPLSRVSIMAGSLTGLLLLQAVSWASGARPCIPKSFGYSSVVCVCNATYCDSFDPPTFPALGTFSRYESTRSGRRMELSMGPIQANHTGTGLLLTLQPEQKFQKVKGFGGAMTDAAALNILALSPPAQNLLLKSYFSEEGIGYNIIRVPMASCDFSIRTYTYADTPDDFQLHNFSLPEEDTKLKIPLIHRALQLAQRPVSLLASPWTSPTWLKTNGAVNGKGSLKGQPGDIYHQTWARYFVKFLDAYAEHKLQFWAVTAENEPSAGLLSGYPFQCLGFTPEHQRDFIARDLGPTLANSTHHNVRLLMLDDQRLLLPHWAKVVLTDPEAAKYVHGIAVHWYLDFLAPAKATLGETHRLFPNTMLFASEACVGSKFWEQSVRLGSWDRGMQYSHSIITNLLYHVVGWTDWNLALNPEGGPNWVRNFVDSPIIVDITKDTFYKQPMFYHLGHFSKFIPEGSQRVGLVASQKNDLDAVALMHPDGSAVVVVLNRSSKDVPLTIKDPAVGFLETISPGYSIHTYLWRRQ
Sequence of Glucocorticoid receptor (Homo sapiens) (P04150 whole entry, looked up, the tested form may be a part): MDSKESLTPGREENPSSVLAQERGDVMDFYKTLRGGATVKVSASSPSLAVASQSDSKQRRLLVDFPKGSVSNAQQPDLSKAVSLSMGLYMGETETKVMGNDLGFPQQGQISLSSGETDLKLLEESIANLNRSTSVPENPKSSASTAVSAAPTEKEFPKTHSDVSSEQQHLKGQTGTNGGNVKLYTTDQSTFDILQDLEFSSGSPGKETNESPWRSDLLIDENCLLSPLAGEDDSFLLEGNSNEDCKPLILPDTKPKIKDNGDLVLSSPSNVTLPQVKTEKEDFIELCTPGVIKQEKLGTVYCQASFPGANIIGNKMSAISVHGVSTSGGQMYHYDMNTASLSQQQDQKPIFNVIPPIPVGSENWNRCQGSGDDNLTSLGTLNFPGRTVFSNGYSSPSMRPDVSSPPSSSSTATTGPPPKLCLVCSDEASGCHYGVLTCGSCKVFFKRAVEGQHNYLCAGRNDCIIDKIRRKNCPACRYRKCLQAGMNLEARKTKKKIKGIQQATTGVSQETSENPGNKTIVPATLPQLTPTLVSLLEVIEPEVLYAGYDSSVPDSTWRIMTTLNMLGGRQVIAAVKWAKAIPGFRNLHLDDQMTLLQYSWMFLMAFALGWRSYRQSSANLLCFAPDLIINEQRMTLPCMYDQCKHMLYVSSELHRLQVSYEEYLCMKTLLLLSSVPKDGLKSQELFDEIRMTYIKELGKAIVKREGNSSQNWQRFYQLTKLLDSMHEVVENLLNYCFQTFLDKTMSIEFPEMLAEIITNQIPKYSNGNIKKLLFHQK
Sequence of Cytochrome P450 3A4 (Homo sapiens) (P08684 whole entry, looked up): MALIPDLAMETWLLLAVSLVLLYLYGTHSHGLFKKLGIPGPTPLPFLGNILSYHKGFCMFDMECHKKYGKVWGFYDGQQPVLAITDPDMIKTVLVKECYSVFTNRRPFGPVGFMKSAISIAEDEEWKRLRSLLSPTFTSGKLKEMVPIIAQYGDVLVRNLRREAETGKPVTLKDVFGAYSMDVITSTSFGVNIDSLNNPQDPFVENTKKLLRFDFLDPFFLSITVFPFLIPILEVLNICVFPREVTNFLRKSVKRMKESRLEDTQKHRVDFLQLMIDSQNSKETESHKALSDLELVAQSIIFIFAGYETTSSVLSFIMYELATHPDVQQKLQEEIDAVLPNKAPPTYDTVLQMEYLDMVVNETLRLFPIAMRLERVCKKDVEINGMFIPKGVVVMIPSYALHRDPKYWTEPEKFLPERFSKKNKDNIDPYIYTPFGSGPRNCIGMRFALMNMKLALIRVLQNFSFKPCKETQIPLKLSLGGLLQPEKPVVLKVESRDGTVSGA
Sequence of 3',5'-cyclic-AMP phosphodiesterase 4B (Homo sapiens) (Q07343 whole entry, looked up): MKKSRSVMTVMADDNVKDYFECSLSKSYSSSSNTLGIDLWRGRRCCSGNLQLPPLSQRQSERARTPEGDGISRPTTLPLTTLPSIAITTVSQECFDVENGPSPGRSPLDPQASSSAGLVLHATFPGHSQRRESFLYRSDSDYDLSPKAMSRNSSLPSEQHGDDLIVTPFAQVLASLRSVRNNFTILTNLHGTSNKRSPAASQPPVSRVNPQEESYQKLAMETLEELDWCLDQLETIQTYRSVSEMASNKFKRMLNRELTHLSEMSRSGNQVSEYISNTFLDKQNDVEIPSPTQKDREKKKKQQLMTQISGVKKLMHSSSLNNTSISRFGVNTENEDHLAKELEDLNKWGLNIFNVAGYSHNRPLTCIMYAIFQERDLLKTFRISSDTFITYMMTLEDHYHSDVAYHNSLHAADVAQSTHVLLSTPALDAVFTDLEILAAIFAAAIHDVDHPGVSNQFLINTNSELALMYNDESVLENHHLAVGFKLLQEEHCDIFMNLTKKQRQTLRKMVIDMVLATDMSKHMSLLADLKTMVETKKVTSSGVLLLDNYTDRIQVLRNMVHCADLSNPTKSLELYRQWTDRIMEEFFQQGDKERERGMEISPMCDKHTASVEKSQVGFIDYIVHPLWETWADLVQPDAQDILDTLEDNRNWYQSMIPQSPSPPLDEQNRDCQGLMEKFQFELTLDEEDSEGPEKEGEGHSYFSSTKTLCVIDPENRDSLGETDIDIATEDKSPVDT
Sequence of Cytochrome P450 1A2 (Homo sapiens) (P05177 whole entry, looked up): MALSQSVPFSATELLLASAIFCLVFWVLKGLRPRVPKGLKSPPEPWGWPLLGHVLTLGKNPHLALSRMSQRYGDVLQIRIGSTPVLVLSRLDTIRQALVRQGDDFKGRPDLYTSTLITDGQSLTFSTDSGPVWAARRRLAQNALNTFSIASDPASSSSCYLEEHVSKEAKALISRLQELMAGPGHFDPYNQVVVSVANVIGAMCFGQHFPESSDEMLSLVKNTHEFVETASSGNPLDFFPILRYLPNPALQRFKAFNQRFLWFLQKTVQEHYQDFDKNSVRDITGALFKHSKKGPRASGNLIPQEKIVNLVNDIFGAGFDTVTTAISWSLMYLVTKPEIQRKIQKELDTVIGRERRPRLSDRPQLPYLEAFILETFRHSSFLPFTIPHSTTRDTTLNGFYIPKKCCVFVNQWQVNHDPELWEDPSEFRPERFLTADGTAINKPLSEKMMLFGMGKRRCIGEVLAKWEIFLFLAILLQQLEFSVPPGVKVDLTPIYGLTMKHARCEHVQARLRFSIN
Sequence of Ubiquitin carboxyl-terminal hydrolase 1 (Homo sapiens) (O94782 whole entry, looked up): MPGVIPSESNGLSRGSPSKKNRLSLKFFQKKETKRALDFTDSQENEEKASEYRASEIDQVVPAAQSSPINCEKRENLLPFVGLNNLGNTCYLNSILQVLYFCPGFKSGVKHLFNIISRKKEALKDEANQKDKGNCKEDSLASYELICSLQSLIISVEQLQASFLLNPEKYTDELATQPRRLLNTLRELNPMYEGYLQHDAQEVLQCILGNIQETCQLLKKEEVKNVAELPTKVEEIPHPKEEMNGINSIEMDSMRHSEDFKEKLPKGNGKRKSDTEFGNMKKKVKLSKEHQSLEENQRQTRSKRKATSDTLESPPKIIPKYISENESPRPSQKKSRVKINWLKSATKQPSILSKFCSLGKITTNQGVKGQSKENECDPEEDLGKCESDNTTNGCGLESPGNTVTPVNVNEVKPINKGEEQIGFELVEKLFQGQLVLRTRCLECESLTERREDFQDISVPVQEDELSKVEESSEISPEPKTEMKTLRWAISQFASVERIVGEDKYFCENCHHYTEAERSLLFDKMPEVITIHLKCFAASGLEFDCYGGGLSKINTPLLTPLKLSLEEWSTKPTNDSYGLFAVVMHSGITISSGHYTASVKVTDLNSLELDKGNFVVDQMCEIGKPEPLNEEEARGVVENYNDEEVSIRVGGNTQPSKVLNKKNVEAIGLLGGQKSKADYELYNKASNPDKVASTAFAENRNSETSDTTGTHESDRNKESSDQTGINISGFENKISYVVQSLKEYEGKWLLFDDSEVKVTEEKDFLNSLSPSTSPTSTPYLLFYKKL

c1ccc(-c2cccc(N3CC4(CCNCC4)C3)c2)cc1
-7.34%: max response [8, 17]
-10.1%: max response [8, 18]
active: Potency [3] 12.6 µM
inactive: Potency [1] > 11.4 µM | activity change, negative = inhibition [2] 14.2% | activity change, negative = inhibition [4] 6.24% | activity, negative = inhibition [5] 3.73% | Potency [6] > 46 µM | Potency [7] | activity change, negative = inhibition [8] -6.46% | max response [9] -13.3%

N#Cc1cccc(-c2nc(N3CCNCC3)c3ccccc3n2)c1
11.8%: max response [8, 18]
active: Potency [3] 2.51 µM | Potency [15] 11.2 µM
6.46%: max response [8, 17]
inactive: Potency [1] > 11.4 µM | activity change, negative = inhibition [2] 5.75% | activity change, negative = inhibition [4] 10.9% | activity, negative = inhibition [5] 11.7% | Potency [10] > 46 µM | Potency [6] > 46 µM | outcome [11] | Potency [7] | Potency [12] | outcome [13] | activity change, negative = inhibition [8] 6.61% | Potency [14]

O=c1c(CCc2ccccc2)nc2cnc(N3CCNCC3)nc2n1Cc1ccc(F)cc1
inactive: activity change, negative = inhibition [2] -10.5% | activity, negative = inhibition [5] 16.5% | Potency [10] > 9.22 µM | Potency [6] > 46 µM | outcome [11] | activity change, negative = inhibition [8] 2.57% | Potency [15] | max response [9] -14.8%
12.8%: max response [8, 17]
11.7%: max response [8, 18]
active: Potency [3] 10 µM

COCCn1c(=O)c(CCc2ccccc2)nc2cnc(N3CCNCC3)nc21
inactive: Potency [1] > 11.4 µM | activity change, negative = inhibition [2] -4.91% | activity change, negative = inhibition [4] 10.2% | activity, negative = inhibition [5] -1.73% | Potency [10] > 9.22 µM | Potency [6] > 46 µM | outcome [11] | Potency [7] | Potency [16]

O=c1c(-c2ccccc2)nc2cnc(N3CCNCC3)nc2n1Cc1cccs1
inactive: Potency [1] > 11.4 µM | Potency [10] > 9.22 µM | Potency [6] > 46 µM | Potency [7] | Potency [15]

c1ccc2c(N3CCNCC3)nc(-c3ccc4c(c3)OCO4)nc2c1
inactive: Potency [1] > 11.4 µM | activity change, negative = inhibition [2] 14.9% | activity change, negative = inhibition [4] 11.9% | activity, negative = inhibition [5] 7.14% | Potency [6] > 46 µM | outcome [11] | Potency [7] | Potency [12] | outcome [13] | Potency [14]
active: Potency [15] 20 µM

COc1ccc(-c2nc3cnc(N4CCNCC4)nc3n(CCc3ccccc3)c2=O)cc1
-3.35%: max response [8, 17]
-12.2%: max response [8, 18]
active: activity change, negative = inhibition [2] 111% [activator] | Potency [3] 15.8 µM
inactive: Potency [1] > 11.4 µM | Potency [10] > 9.22 µM | Potency [6] > 46 µM | Potency [7] | Potency [12] | activity change, negative = inhibition [8] -10.5% | Potency [15]
